# Measured values taken from the supplement of paper PMC9942566.
# ± gives the standard deviation of the averaged measurements.
# System: Serratia marcescens K904 PosmB-luxCDABE reporter (pMQ747)
# Assay: PosmB-lux reporter fold induction (RLU/OD600 relative to no-compound control), highest over Biolog concentrations; higher = stronger reporter activation
# Settings: ΔrcsB mutant CMS5177; 4 h
# Protocol: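 Serratia marcescens K904 (wild type) or its isogenic ΔrcsB mutant, carrying the Rcs-dependent PosmB-luxCDABE reporter plasmid pMQ747, was grown in LB at OD600 0.1 in Biolog Phenotype MicroArray plates PM11-20 for 4 h at 30-32°C. Each compound is present at 3-4 proprietary concentrations (not stated); per the Fig. S1 legend the value given is the highest fold over those wells. Three independent trials.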
row,SMILES,PosmB-lux reporter fold induction
1,"[Cl][Mn][Cl] [Manganese chloride] (Biolog plate: PM13, well positions: G5-8)",1.41 ± 0.043
2,"[Cl][Fe]([Cl])[Cl] [ferric chloride] (Biolog plate: PM16, well positions: G5-8)",1.47 ± 0.36
3,"[Na+].[O]=[V](=[O])[O-] [Sodium metavanadate] (Biolog plate: PM14, well positions: F9-12)",1.84 ± 1
4,"O=C(O)c1ccccc1S [Thiosalicylic acid] (Biolog plate: PM17, well positions: A9-12)",0.982 ± 0.15
5,"CN(C)c1ccc(O)c2c1C[C@H]1C[C@H]3[C@H](N(C)C)C(O)=C(C(N)=O)C(=O)[C@@]3(O)C(O)=C1C2=O [Minocycline] (Biolog plate: PM11, well positions: C9-12)",1.8 ± 0.42
6,"NC[C@H]1O[C@H](O[C@H]2[C@H](O)[C@@H](O[C@H]3O[C@H](CO)[C@@H](O)[C@H](N)[C@H]3O)[C@H](N)C[C@@H]2N)[C@H](N)C[C@@H]1O [Tobramycin] (Biolog plate: PM12, well positions: F1-4)",1.52 ± 0.67
7,"O=P(O)(O)OP(=O)(O)O [sodium pyrophosphate decahydrate] (Biolog plate: PM18, well positions: A5-8)",0.615 ± 0.16
8,"Nc1ccc(S(=O)(=O)Nc2ncccn2)cc1 [Sulfadiazine] (Biolog plate: PM12, well positions: E5-8)",1.84 ± 0.29
9,"NCC(=O)NO [glycine hydroxamate] (Biolog plate: PM16, well positions: H1-4)",2.02 ± 0.63
10,"S=c1nc[nH]c2nc[nH]c12 [6-Mercapto-purine] (Biolog plate: PM13, well positions: C1-4)",1.22 ± 0.54
11,"C/C=C/C=C/C(=O)O [sorbic acid] (Biolog plate: PM16, well positions: H9-12)",4.84 ± 2.9
12,"CCN(CC)CCOC(=O)c1ccc(N)cc1 [Procaine] (Biolog plate: PM15, well positions: A2-4)",1.04 ± 0.067
13,"CO[C@H]1C[C@H](O[C@H]2[C@H](C)[C@@H](O[C@@H]3O[C@H](C)C[C@H](N(C)C)[C@H]3OC(C)=O)[C@@H](C)C[C@@]3(CO3)C(=O)[C@H](C)[C@@H](OC(C)=O)[C@@H](C)[C@@H](C)OC(=O)[C@@H]2C)O[C@@H](C)[C@@H]1OC(C)=O [troleandomycin] (Biolog plate: PM20, well positions: H9-12)",2.33 ± 1.1
14,"OCC(O)CS (stereo not given) [thioglycerol] (Biolog plate: PM19, well positions: H5-8)",1.08 ± 0.56
15,"CCCCCCCCCCCC[N+](C)(C)C [Dodecyltrimethyl ammonium bromide] (Biolog plate: PM12, well positions: H9-12)",1.97 ± 0.62
16,"CC1(C)S[C@@H]2[C@H](NC(=O)C(C(=O)O)c3ccccc3)C(=O)N2[C@H]1C(=O)O (stereo not given in full) [Carbenicillin] (Biolog plate: PM12, well positions: A9-12)",1.03 ± 0.29
17,"Cc1ccc2c(Cl)cc(Cl)c(O)c2n1 [5,7-Dichloro-8-hydroxy-quinaldine] (Biolog plate: PM15, well positions: B9-12)",1.27 ± 0.13
18,"CCN(CC)CC(=O)Nc1c(C)cccc1C [lidocaine] (Biolog plate: PM18, well positions: D9-12)",0.721 ± 0.15
19,"C[n+]1c2cc(N)ccc2cc2ccc(N)cc21.Nc1ccc2cc3ccc(N)cc3nc2c1 [Acriflavine] (Biolog plate: PM14, well positions: A2-4)",2.05 ± 0.23
20,"CO[C@@]1(NC(=O)C(C(=O)O)c2ccc(O)cc2)C(=O)N2C(C(=O)O)=C(CSc3nnnn3C)CO[C@@H]21 (stereo not given in full) [Moxalactam] (Biolog plate: PM13, well positions: H5-8)",1.94 ± 0.81

row,SMILES,PosmB-lux reporter fold induction
1,"CCS(=O)(=O)CCn1c([N+](=O)[O-])cnc1C [tinidazole] (Biolog plate: PM18, well positions: F5-8)",1 ± 0.3
2,"Cc1nnc(SCC2=C(C(=O)O)N3C(=O)[C@@H](NC(=O)Cn4cnnn4)[C@H]3SC2)s1 [Cefazolin] (Biolog plate: PM11, well positions: E1-4)",1.12 ± 0.15
3,"CN(C)[C@@H]1C(O)=C(C(N)=O)C(=O)[C@@]2(O)C(O)=C3C(=O)c4c(O)ccc(Cl)c4[C@@H](O)[C@H]3C[C@@H]12 [Demeclocycline] (Biolog plate: PM11, well positions: D5-8)",1.59 ± 0.14
4,"O=C([O-])c1ccccc1O.[Na+] [sodium salicylate (NSAID)] (Biolog plate: PM17, well positions: B1-4)",2.06 ± 0.94
5,"CCn1cc(C(=O)O)c(=O)c2cc(F)c(N3CCNCC3)cc21 [norfloxacin] (Biolog plate: PM16, well positions: B1-4)",1.91 ± 0.65
6,"Oc1c(Cl)cc(Cl)c(Cl)c1Cc1c(O)c(Cl)cc(Cl)c1Cl [hexa-chlorophene] (Biolog plate: PM20, well positions: E9-12)",0.997 ± 0.31
7,"CO[C@@H]1[C@@H](O[C@@H]2O[C@H](C)[C@@H](O[C@H]3C[C@@](C)(O)[C@@H](OC(=O)CC(C)C)[C@H](C)O3)[C@H](N(C)C)[C@H]2O)[C@@H](CC=O)C[C@@H](C)[C@@H](O)/C=C/C=C/C[C@@H](C)OC(=O)C[C@H]1OC(C)=O [josamycin] (Biolog plate: PM19, well positions: A2-4)",9.66 ± 6.6
8,"COc1cc(Cc2cnc(N)nc2N)cc(OC)c1OC [trimethoprim] (Biolog plate: PM16, well positions: B9-12)",8.21 ± 3.9
9,"CC[C@H]1OC(=O)[C@H](C)[C@@H](O[C@H]2C[C@@](C)(OC)[C@@H](O)[C@H](C)O2)[C@H](C)[C@@H](O[C@@H]2O[C@H](C)C[C@H](N(C)C)[C@H]2O)[C@](C)(O)C[C@@H](C)C(=O)[C@H](C)[C@@H](O)[C@]1(C)O [Erythromycin] (Biolog plate: PM11, well positions: F5-8)",1.46 ± 0.041
10,"CN[C@H](CC(C)C)C(=O)N[C@H]1C(=O)N[C@@H](CC(N)=O)C(=O)N[C@H]2C(=O)N[C@H]3C(=O)N[C@H](C(=O)N[C@H](C(=O)O)c4cc(O)cc(O)c4-c4cc3ccc4O)[C@H](O)c3ccc(c(Cl)c3)Oc3cc2cc(c3O[C@@H]2O[C@H](CO)[C@@H](O)[C@H](O)[C@H]2O[C@H]2C[C@](C)(N)[C@H](O)[C@H](C)O2)Oc2ccc(cc2Cl)[C@H]1O [Vancomycin] (Biolog plate: PM12, well positions: C5-8)",1.21 ± 0.36
11,"Cc1ncc([N+](=O)[O-])n1CC(O)CCl (stereo not given) [ornidazole] (Biolog plate: PM20, well positions: C9-12)",1.59 ± 0.49
12,"CN1CCN(CCCN2c3ccccc3Sc3ccc(C(F)(F)F)cc32)CC1 [Trifluoperazine] (Biolog plate: PM13, well positions: G9-12)",1.43 ± 0.36
13,"CCCCCCCCCCCC[N+](C)(C)CCCS(=O)(=O)[O-] [lauryl sulfobetaine] (Biolog plate: PM19, well positions: G1-4)",1.4 ± 0.45
14,"CN[C@@H]1[C@@H](O)[C@@H](O[C@@H]2[C@@H](O)[C@H](O[C@H]3OC(CN)=CC[C@H]3N)[C@@H](N)C[C@H]2N)OC[C@]1(C)O [Sisomicin] (Biolog plate: PM12, well positions: D1-4)",1.29 ± 0.5
15,"CO[C@H]1C[C@H](O[C@H]2[C@H](C)[C@@H](O[C@@H]3O[C@H](C)C[C@H](N(C)C)[C@H]3O)[C@@H](C)C[C@@]3(CO3)C(=O)[C@H](C)[C@@H](O)[C@@H](C)[C@@H](C)OC(=O)[C@@H]2C)O[C@@H](C)[C@@H]1O [Oleandomycin] (Biolog plate: PM15, well positions: F5-8)",2.18 ± 0.57
16,"CCCCCCCC[N+](C)(CCCCCCCC)CCCCCCCC [methyltrioctyl-ammonium chloride] (Biolog plate: PM19, well positions: B1-4)",2.23 ± 1.5
17,"O=C(OC[C@H]1O[C@@H](OC(=O)c2cc(O)c(O)c(OC(=O)c3cc(O)c(O)c(O)c3)c2)[C@H](OC(=O)c2cc(O)c(O)c(OC(=O)c3cc(O)c(O)c(O)c3)c2)[C@@H](OC(=O)c2cc(O)c(O)c(OC(=O)c3cc(O)c(O)c(O)c3)c2)[C@@H]1OC(=O)c1cc(O)c(O)c(OC(=O)c2cc(O)c(O)c(O)c2)c1)c1cc(O)c(O)c(OC(=O)c2cc(O)c(O)c(O)c2)c1 [tannic acid] (Biolog plate: PM17, well positions: F9-12)",0.888 ± 0.24
18,"C[C@H]1c2cccc(O)c2C(=O)C2=C(O)[C@]3(O)C(=O)C(C(N)=O)=C(O)[C@@H](N(C)C)[C@@H]3[C@@H](O)[C@@H]21 [Doxycycline] (Biolog plate: PM13, well positions: C5-8)",1.91 ± 0.69
19,"O=c1[nH]c(=O)n([C@H]2C[C@H](O)[C@@H](CO)O2)cc1C(F)(F)F [trifluorothymidine] (Biolog plate: PM18, well positions: B1-4)",1.09 ± 0.28
20,"O=C(O)CN(CCOCCOCCN(CC(=O)O)CC(=O)O)CC(=O)O (Biolog plate: PM14, well positions: H1-4)",1.53 ± 0.51
